Assay results from paper PMC12136788.
Over roughly 24,000 sequences, “enrichment r” has its median near 0.99; the highest 2% begin near 3.7. This excerpt belongs to a sample that is enriched for the highest values.

B1: 47062174_47062422_1437_CDS_ENSG00000130985_ENST00000335972|human|control|control (ssRNA)
RNA: GGGAGUUCUACAGUCCGACGAUCGACCUCUUUGUCCUCAGGGAGACACUCAAGGGCAUCAAAGUAUAGCCACUGCAUGAUGGGCAUGAACUUCCCGGAGCAGGCCUUCAUGACUUCCUGGGCAGCCAGGCCCCCAAUGAAGGCCAACAGAGGAUUGAGCAUCA
B2: 62352434_62352554_269_CDS_ENSMUSG00000018509_ENSMUST00000018653|mouse|control|control (ssRNA)
RNA: GGGAGUUCUACAGUCCGACGAUCCUGCUCCCCCAGGUCGAGCGCCGACACCGAGGCGGCGGGGGUGACCGCCGGCGGUGGCUCCUCGGCGGCCGCCUCCUGGGCCCGCGGCGGUGGCUUGGGCCGCGGCUUUGCCGACGGCUGCAACAGAGGAUUGAGCAUCA
B3: 44991723_44991843_1432_CDS_ENSMUSG00000038518_ENSMUST00000173246|mouse|control|control (ssRNA)
RNA: GGGAGUUCUACAGUCCGACGAUCCUGAGCAGACCGAUGCGAAGGGGGAGGUUGGUGGUUGGCAGCAAGUCCCUUGGCAGAGGAAGCCGCAGCCGAGGCGGCCGUGGGCUGAGCCCCUGAAGCCUGUUCUCUCCGGCUGUCUGCCAACAGAGGAUUGAGCAUCA
B4: 126416003_126416123_291_3pUTR_ENSMUSG00000078429_ENSMUST00000105256|mouse|control|control (ssRNA)
RNA: GGGAGUUCUACAGUCCGACGAUCAGGCGGCCUGCACAGAGGGCGGGCGGGCCAGGCGGCGGCUUCCCCGGUGCCCCCAGCCCCGAUCCCCCGGUGGCAGCUCCGGGCUCCUCAGUUUGGGUCCAACAUGGAGAAUCCGGAGCGCAACAGAGGAUUGAGCAUCA
B5: 132387670_132387790_77_5pUTR_ENSG00000170606_ENST00000304858|human|control|control (ssRNA)
RNA: GGGAGUUCUACAGUCCGACGAUCGGUACUGCAACCGAGAGCGCUGCUCAGGCCGGCUCCGGCUCAGUGGCCGCAGAGGAGGCGCCGGUAGCGGGGGCGGAGAAGAUCUCGAAAGAUCUCGUUGCGACGAGAGCGGAGCCGCAGCAACAGAGGAUUGAGCAUCA
B6: 86322860_86322980_198_3pUTR_ENSG00000135018_ENST00000376395|human|control|control (ssRNA)
RNA: GGGAGUUCUACAGUCCGACGAUCCUUCCUCCUCCCUGCCCCUUCCCCCACGUCCCUUCGCCGGCGCCGCGCGGAGCACGCCGGGUAACGCGCCUGGCGGCGUCGCCGAGUCAUCCCCGGCUGGCGCGACUUUGAGCUCAGCCUCAACAGAGGAUUGAGCAUCA
B7: chr6:30691630:30691631:+_ENSG00000196230_ENST00000327892|hu_hu|FALSE|FALSE (ssRNA)
RNA: GGGAGUUCUACAGUCCGACGAUCAGCUCGAUACUGCUGGCUUCCACGGCUGGUGAGAGGGGCAAAGCCAGGCAUAAAGAAAUGGAGACGUGGGAAGGGGACCAUGUUGACUGCCAACUUGCGGAGGUCAGCAUUGAGCUGGCCCAACAGAGGAUUGAGCAUCA
B8: chr2:180329438:180329439:+_ENSMUSG00000049401_ENSMUST00000029087|mus_hu|FALSE|FALSE (ssRNA)
RNA: GGGAGUUCUACAGUCCGACGAUCCUCUGAGGCACUCUGAGGGCCUGGCUCUGUGGGCGGCUGCUCCCGCCGGCUCAGCUCCAGCUUCCUCUUCUUGCUCUCUUUGGGGCUUAAGGGCUCCGGCCUAUCUUCCCCGUGGCCCCCCAACAGAGGAUUGAGCAUCA
B9: chr6:35489678:35489679:-_ENSMUSG00000029840_ENSMUST00000031866|mus_hu|FALSE|FALSE (ssRNA)
RNA: GGGAGUUCUACAGUCCGACGAUCAGAAGAUGAGGAGGCGGUGGCAGCAGCAAGCGGAUGCCGCCGGGCGAGAGGGAGGCAGGGCCGCGCGAAGCCGGAGAGGAGAAGAAGAGAAGGAGGGUUAGGCUGCCAGGCGGGCGAGGCCAACAGAGGAUUGAGCAUCA
B10: 91300164_91300284_179_3pUTR_ENSMUSG00000038459_ENSMUST00000117085|mouse|control|control (ssRNA)
RNA: GGGAGUUCUACAGUCCGACGAUCCCGCCGGGGCGGGCGCGGGGGUCGCCGCGGGAGCGGGCGCGCGCUGCUCGGGCGCCAGCACCGUGUAGGUGGGUUCGGGCGGCAGGAAGGCCAGCUUGGCGGCGAUGCGGCUCGGACAAGCAACAGAGGAUUGAGCAUCA
B11: chr7:133967480:133967481:+_ENSMUSG00000058966_ENSMUST00000079423|mus_mus|FALSE|FALSE (ssRNA)
RNA: GGGAGUUCUACAGUCCGACGAUCAGGGAGUUGGAGGUGAAGAAGGGAUUGCCAAGCCAGAAAGGGAGAGAGAAAGAGGGAGGGGGAGGCACAAAGGGGCCAGGGCGGGGACAGGAUGGGACAAGAGGACCAGUUCAGGGCAAGCAACAGAGGAUUGAGCAUCA
B12: 98346538_98346658_211_5pUTR_ENSG00000077147_ENST00000371142|human|control|control (ssRNA)
RNA: GGGAGUUCUACAGUCCGACGAUCCAGCCACAGCGCGGCGGCCGCCGCCACGCCAAGAGCGCCAGGCAGCGGCCUCAUCCUCCGCGCCCCUCCGGCCCGGAGCCGGCUCACCGACUCCUCCUCCCGCCGCCGCCUCCUCCGCCGCAACAGAGGAUUGAGCAUCA
B13: chr9:123912698:123912699:+_ENSG00000119397_ENST00000373850|hu_hu|FALSE|FALSE (ssRNA)
RNA: GGGAGUUCUACAGUCCGACGAUCAUGGUGUUCAGGGACGUUGCAAUGCAGCACACCCAUAGGGAUGAAGGGGAUGGAGAAGUUGGGGGGUGGAGGCCCAUACACCAUGGGGGCCCCAGCAGGAGGUGGGCCAUAAACAACAGUCAACAGAGGAUUGAGCAUCA

target: T1, UNK ZnF1-3 (human, UniProt Q9C0B0 31-174); experiment: nsRBNS (natural sequence RNA bind-n-seq); RBNS binding buffer (assumed for nsRBNS): 25 mM Tris pH 7.5, 150 mM KCl, 3 mM MgCl2, 0.01% Triton X-100, 500 ug/ml BSA, 20 U/ml SUPERase-In, 4 C; UNK is unkempt and MSI1 is Musashi-1; names of the RNAs are library labels; protein concentration not given here; high values mean tight binding
T1 sequence: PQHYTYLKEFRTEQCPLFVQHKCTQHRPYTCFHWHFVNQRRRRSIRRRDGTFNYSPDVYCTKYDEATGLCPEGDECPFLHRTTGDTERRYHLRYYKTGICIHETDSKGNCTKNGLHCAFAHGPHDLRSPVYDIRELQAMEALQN

| Binder | binding signal [enrichment R] |
| --- | --- |
| B1 | 1.06 |
| B2 | 4.47 |
| B3 | 1.39 |
| B4 | 2.26 |
| B5 | 1.09 |
| B6 | 0.759 |
| B7 | 1.75 |
| B8 | 0.81 |
| B9 | 3.69 |
| B10 | 0.777 |
| B11 | 5.53 |
| B12 | 5.42 |
| B13 | 1.48 |
